Source: PubChem (National Center for Advancing Translational Sciences (NCATS))
KinaseGlo FLuc – counter-screen: inhibitors of Kinase-Glo firefly luciferase. Q27757. Kinase-Glo luciferase, ATP luminescence, 8 min. Potency, µM (series often up to 38.3 µM), for inactives: top-dose activity change, negative = inhibition, most hits filed as inhibitors. 200,000 compounds, 0.28% hits; also: nearly all actives have a fitted effect of over 60% in size
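Recombinant Kinase-Glo luciferase, 10 uM ATP (linear range), luciferin; imidazole pH 7.2 / KCl / MgCl2 / Tween / BSA buffer; 8 min RT; luminescence.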
NPSR antagonist – neuropeptide S receptor (human) antagonism, cAMP | Q6W5P4 | CHO-NPSR cells, cAMP TR-FRET, antagonist mode | Potency, µM (series often up to 38.3 µM), without a hit: top-dose activity change, negative = inhibition, hits mostly inhibitors | 220,000 compounds, 1% hits; also: nearly all actives have a fitted effect of over 50% in size
Target sequence (Q6W5P4 whole entry, looked up): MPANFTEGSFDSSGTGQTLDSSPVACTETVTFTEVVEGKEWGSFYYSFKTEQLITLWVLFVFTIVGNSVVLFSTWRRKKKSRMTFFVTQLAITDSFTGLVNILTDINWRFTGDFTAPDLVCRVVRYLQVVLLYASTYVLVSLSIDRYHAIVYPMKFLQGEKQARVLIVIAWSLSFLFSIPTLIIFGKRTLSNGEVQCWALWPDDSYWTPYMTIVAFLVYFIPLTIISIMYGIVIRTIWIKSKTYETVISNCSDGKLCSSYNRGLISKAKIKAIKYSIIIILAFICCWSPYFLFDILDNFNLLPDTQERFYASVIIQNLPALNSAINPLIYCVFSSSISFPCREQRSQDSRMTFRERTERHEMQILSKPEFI
IMPase Li cell – cell-permeable IMPase inhibitors with lithium potentiation | AID 1457 | CHO-M1 cells, IP1 TR-FRET (IP-One), carbachol + lithium | 210,000 compounds, 0.35% hits | Potency, µM (highest dose often 59.4 µM), inactives show at the highest dose activity, negative = IMPase inhibition, most hits filed as inhibitors;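 also: IP1 builds up when IMPase is blocked and the TR-FRET signal falls; plate controls were basal vehicle for no effect and high inhibitor control for full effect; nearly all actives have a fitted effect of over 50% in size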
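Lithium-sensitised IP1 accumulation assay; M1-expressing CHO cells treated 30 min at 37C with compound. Competitive antibody detection by time-resolved FRET followed a 10 min room-temperature lysis step.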
ERK EGF block – inhibitors of EGF-stimulated ERK signaling pathway | Potency, µM (series often up to 11.5 µM), inactives show top-dose activity change, negative = inhibition, actives largely listed as inhibitors | AID 1454 | HEK293-V1b, EGF-stimulated phospho-ERK AlphaScreen | 130,000 compounds, 0.41% hits;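 also: plate controls were stimulated vehicle wells for no effect and unstimulated vehicle basal for full effect; nearly all actives have a fitted effect of over 55% in size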
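Stably V1b-transfected HEK293 cells; 30 min compound, then EGF 25 nM final for 5 min at 37C; 10 min lysis; phospho-ERK by AlphaScreen after 5 hr beads at room temperature.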
Active calls of the source: *; u = inconclusive; x = no result given; [ ] = another dose, or the depositor's remark. A selection: hits, their analogues and other compounds. The true share with any hit is near 1.1%. Calls follow the shape of the dose curve; as a rule, active = well fitted curve in the direction sought with a large enough effect; inconclusive = small, poorly fitted or top-dose-only effect, or another doubt; inactive = no such curve, though single readings can be large; an effect the other way counts as inactive or inconclusive. Unless noted, % is scaled to controls: 0 for no effect and ±100 for the full control effect; potency is read from the fitted curve at half-maximal effect.

SMILES | KinaseGlo FLuc | NPSR antagonist | IMPase Li cell | ERK EGF block
N/C(=N\OC(=O)c1cccc([N+](=O)[O-])c1)c1ccccn1 | 13µM* | -2% | 1% | 19%
Cc1nn(CC(=O)NCc2ccccc2F)c(C)c1[N+](=O)[O-] | -3% | -2% | 8% | -5%
Cn1c(=O)c(Nc2ccc(O)cc2)c2c3c(cccc31)C(=O)c1ccccc1-2 | -14% | -24% | 26% | 28µM*
CCCC(=O)O[C@]1(C(=O)CCl)[C@@H](C)C[C@H]2[C@@H]3CCC4=CC(=O)C=C[C@]4(C)[C@@]3(F)C(=O)C[C@@]21C | -3% | 3.2µM* | 12% | -11%[57.5 µM]
O=C(/C=C/c1ccco1)NC(=S)Nc1nc(-c2ccc(Cl)cc2)cs1 | x | 3.2µM* | x | x
O=C(O)c1cc(Cl)cc(Cl)c1 | x | x | 11% | x
CC1=NN(c2ccccc2)C(=O)/C1=C/N(C)C | x | 0%[7.67 µM] | x | 8%[57.5 µM]
CCOc1cc2[nH]c(=S)n(CCCC(=O)NCc3ccco3)c(=O)c2cc1OCC | 4% | -10%[46.1 µM] | 14µM* | x
N#CC(C#N)=CNCCN1CCN(C=C(C#N)C#N)CC1 | -4%[7.66 µM] | x | 2% | x
Clc1ccc(/C=C/c2nc3ccccc3[nH]2)cc1 | 13µM* | -18%[46.1 µM] | -17%[38.3 µM] | x
O=c1c[n+](CCCC[n+]2cc(=O)o[nH]2)[nH]o1 | -1%[7.66 µM] | x | 8% | x
CCc1ccc(Cn2nnc(C(=O)Nc3ccc(OC)cc3OC)c2N)cc1 | 0% | -6%[46.1 µM] | -6%[38.3 µM] | x
COc1ccc(N=CC2=C(O)c3ccccc3C2=O)c(OC)c1 | 4.5µM* | -11%[46.1 µM] | -9%[38.3 µM] | x
COc1cccc(CCc2ccccc2OCC[C@@H]2C[C@@H](O)CN2C)c1 | 1% | x | 0% | u
O=C(O)c1cc(S(=O)(=O)Nc2cccc(Cl)c2)ccc1O | 0% | x | x | x
Cc1cccc(CNc2ncncc2-c2cccc(C#N)c2)c1 | -3% | x | 15% | 26%
CCN1/C(=C\C=C(C(C)=O)C(C)=O)Sc2ccccc21 | -1% | -18% | 9% | 2%
CC(C)Cc1nc2sc3c(=O)[nH]cnc3c2c2c1CCC2 | 1% | -22% | 10µM* | -1%
COc1cccc(N2CCN(c3ncnc4c3cnn4-c3ccc(C)cc3C)CC2)c1 | 2% | 10µM* | 30%[38.3 µM] | x
CC(C)c1cccc2nc3c(c(C(C)(C)C)c12)Cn1c-3cccc1=O | -1% | x | -13% | 13%
CN(C)c1ccc(C=NC(CO)C(O)c2ccc([N+](=O)[O-])cc2)cc1 (centres undefined) | x | 7% | x | 11%[57.5 µM]
CC(C)=NNc1nc2c(c(=O)n(C)c(=O)n2C)n1C | x | -20% | x | -4%[57.5 µM]
Cc1[nH]n(-c2ccccc2)c(=O)c1N=Nc1ccc2c(c1)OCCO2 | -1% | -27% | 12% | 13µM*
COc1ccc2[nH]cc(CCNc3cc(-c4ccccc4C(F)(F)F)ncn3)c2c1 | 0% | x | 14% | 12%
CCOc1cccc(-c2nnc(SCC(=O)Nc3ccc(OC)c(OC)c3)n2N)c1 | 10% | -19%[46.1 µM] | 1%[38.3 µM] | x
SMILES | KinaseGlo FLuc | NPSR antagonist | IMPase Li cell | ERK EGF block
Cc1c(Cl)sn(-c2ccc(Cl)cc2)c1=O | -2% | 2.5µM* | 20% | -2%
O=C(Nc1ccc(-c2csc(Nc3cccc(C(F)(F)F)c3)n2)cc1)c1ccccc1 | x | -40% | x | u
Cc1ccc(/C=N/NC(=O)c2ccccc2OCc2cccc(Br)c2)o1 | -1% | u | 15% | 22µM*
COc1ccc(-c2nc3c(c4c2C[C@H](c2ccccc2)OC4)CN(C(=O)Nc2cccc(C#N)c2)CC3)c(C)c1 | -4%[7.66 µM] | x | -5% | x
CC(C)(C)c1ccc(S(=O)(=O)/C=C/C#N)cc1 | -3% | 20µM* | 17% | 20%
Cc1nn2cc(-c3ccccc3)nc2s1 | -16% | 0%[46.1 µM] | -5%[38.3 µM] | x
CCSc1cnn(-c2ccccc2)c(=O)c1SCC | -1% | 13µM* | 10µM* | x
N=C(N)[C@H](N=Nc1ccccc1)C(N)=O | -2%[7.66 µM] | x | 4% | x
CCOc1cc2[nH]c(=S)n(CCC(=O)NCc3ccco3)c(=O)c2cc1OCC | 0% | -12% | u | 7%
CC(C)=CCc1c(O)cc2occ(-c3ccc4c(c3)OCO4)c(=O)c2c1O | -6% | x | 34% | 22µM*
COc1cc2ncnc(NCc3ccccc3C)c2cc1OC | 2% | -14%[46.1 µM] | 38%[38.3 µM] | x
COc1ccc(C2c3c(ncn(CCCN4CCOCC4)c3=N)Oc3ccc4ccccc4c32)cc1OC (centres undefined) | x | 10µM* | x | 6%[57.5 µM]
O=C(OCn1ncc(Br)c(Br)c1=O)c1ccc(F)cc1 | -4% | 2.5µM* | 7.1µM* | x
C=CCN=C1NN=C(c2ccc3c(c2)OCCO3)CS1 | 10µM* | -18% | 19% | 5%
CCCOc1ccc(/C(O)=C2/C(=O)C(=O)N(CCCOC)C2c2cccnc2)cc1 (centres undefined) | 0% | 1%[46.1 µM] | 10µM* | x
Oc1ccc(Nc2nc3ccccc3nc2Nc2ccc(O)cc2)cc1 | 3% | 10µM* | 32%[38.3 µM] | x
C=CCOC(=O)C1=C(C)NC(SCC(N)=O)=C(C#N)C1c1ccc(C)cc1 (centres undefined) | x | 11% | x | 4%[57.5 µM]
COc1ccc(-c2cc(=O)c3ccc(F)cc3[nH]2)cc1 | -1%[39.9 µM] | x | -24% | x
O=C(CSc1nnc2n(C3CCCC3)c(=O)c3ccccc3n12)N1CCCCCC1 | -3% | -17%[46.1 µM] | 30%[38.3 µM] | x
COc1ccc(-c2ccc(OC)c([C@H]3[C@H]4C=CC[C@@H](C)[C@@H]4C(=O)N3Cc3ccccc3)c2)cc1OC | x | u | x | 9%[57.5 µM]
O=c1c2ccccc2cnn1CCOc1ccccc1 | 8.9µM* | 0% | 9% | -7%
O=C(c1ccc(Cc2nc3ccccc3[nH]2)cc1)N1CCCCC1 | -3% | x | x | x
O[C@@H]1[C@@H](OCc2ccccc2)OC[C@H](O)[C@@H]1O | -6%[7.66 µM] | x | -3% | x
CC(=N/O)/C(C)=N\NC(=O)c1ccccn1 | u | 22% | -1% | 1%
COc1ccc(C(=O)Nn2c(SCC(=O)NC3CCCCC3)nc3ccccc3c2=O)cc1 | 14µM* | -6%[46.1 µM] | 19%[38.3 µM] | x
SMILES | KinaseGlo FLuc | NPSR antagonist | IMPase Li cell | ERK EGF block
CCOc1ccc(NC(=O)Nc2ccccc2C(N)=O)cc1 | 7.1µM* | 4% | 6% | 7%
Cc1ccc(N/C(N)=N/c2nc(C)cc(N3CCCCC3)n2)c(C)c1 | -2% | 10µM* | 24% | u
Cc1ccnc(N2C(=O)c3ccccc3C2O)c1 (centres undefined) | 11µM* | -3%[46.1 µM] | -9%[38.3 µM] | x
CCOC(=O)C1CCN(Cc2ccccc2C(F)(F)F)CC1 | -1% | -21%[46.1 µM] | -8%[38.3 µM] | x
O=C(O)Cc1sc(-c2cccnc2)nc1-c1ccc(Br)cc1 | -2% | -29% | -16% | 0%
COc1cnn(-c2ccccc2)c(=O)c1SCc1ccc(Cl)cc1Cl | -3% | u | 14%[38.3 µM] | x
CCN1/C(=C/c2ccc3cccc(C)c3[n+]2CC)Sc2ccccc21 | -1% | 10µM* | -10%[38.3 µM] | x
COc1ccc(CNc2ncncc2-c2cccc(C#N)c2)c(OC)c1 | x | x | 12% | x
